# Data taken from PubChem BioAssay (NCI).
# This is part of a sample that, as a whole, favours compounds with a hit. Of some 83,000 tested, about 20% had one in any assay.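 Activity criterion: percent growth below 10, measured after cells in 96-well plates were exposed to a single compound concentration for 48 hours.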 Unmarked numbers belong to inactive results. Activity calls are given as the source filed them.
# System: UO-31 renal
# Test: NCI-60 one-dose screen, 48 h (100 = growth as untreated, 0 = no growth, -100 = all killed)
# Conditions: 10 µM unless noted
row,Compound,growth
1,Brc1ccc(-c2n(Cc3ccc4ccccc4c3)c(-c3ccccc3)c(-c3ccccc3)[n+]2Cc2ccc3ccccc3c2)cc1,-79% (active)
2,O=C1CCCc2cc(OCC(=O)N3CCCCC3)ccc2N1,92.9%
3,COc1cc2c3c(n(CCCN4CCC[C@@H]4CO)c(=O)c2cc1OC)-c1cc2c(cc1C3=O)OCO2,-92.5% (active)
4,CC(=O)c1c(N)c(C#N)cn1-c1ccc(Cl)cc1Cl,68.4%
5,Cc1ccc(C2CC(c3ccc(S(=O)(=O)NCCNc4nc(Nc5ccc(F)cc5)nc(N(C)C)n4)cc3)=Nc3c(N)nc(N)nc3N2)cc1 (configuration not stated),67.4%
6,Cc1ccc(C(=O)C(c2c[nH]c3ccccc23)c2c[nH]c3ccccc23)cc1,26.4%
7,COc1cc(-c2nc3ccc(C)cc3[nH]2)ccc1OCc1nnc(-c2ccc(Br)cc2)o1,43%
8,Nc1nnc(-c2c[nH]c3ccc(Br)cc23)c(-c2c[nH]c3ncc(Br)cc23)n1,42.1%
9,Cc1ccc(-c2nc(C#N)c(S(=O)(=O)N3CCN(S(=O)(=O)c4ccc(Cl)cc4)CC3)o2)cc1,97.3%
10,CCOC(=O)C1=C(N)N(c2ccccc2)C2=C(C(=O)CC(C)(C)C2)C1c1ccccc1Cl (configuration not stated),55.3%
11,Cc1ccc(C(=O)NN2C(=O)/C(=C/C=C/c3ccc([N+](=O)[O-])o3)SC2=S)cc1,-100% (active)
12,CCCS(=O)(=O)N1CCCC(C(=O)Nc2nc3ccc(NC(=O)c4ccc(F)c(OC)c4F)cc3s2)C1 (configuration not stated),38.8%
13,O=C1CC(Sc2n[nH]c(-c3ccncc3)n2)C(=O)N1c1ccc(Br)cc1 (configuration not stated),88.7%
14,COc1ccc(NC(=O)Nc2ccc(OCc3ccc(F)cc3)cc2)cc1,26.3%
15,COc1ccc(/C=C/c2nc3ccccc3n3c(-c4ccc(Cl)cc4)nnc23)cc1,66.4%
16,CC1(C)CC[C@]2(C(=O)O)CC[C@]3(C)C(=CCC4[C@@]5(C)C[C@@H](O)[C@@H]6OC(c7ccccc7Br)OC[C@@]6(C)C5CC[C@]43C)C2C1 (some centres not stated),15.5%
17,CC(=O)OCC1OC(OC2C(COC(C)=O)OC(n3cc(COc4ccc5ccc(=O)oc5c4)nn3)C(OC(C)=O)C2OC(C)=O)C(OC(C)=O)C(OC(C)=O)C1OC(C)=O (configuration not stated),74.7%
18,COc1ccc(Cc2nn(CC(=O)N/N=C/c3ccc(F)cc3)c(=O)c3c(C)noc23)cc1,-48% (active)
19,O=C(c1ccccc1)C(c1c[nH]c2ccccc12)c1c[nH]c2ccccc12,45%

row,Compound,growth
1,N=C1N=C(SCc2nc3ccccc3[nH]2)NC(=O)/C1=C/c1ccc(Cl)cc1,70.5%
2,Cn1cc(-c2cc3nc(-c4c[nH]c5ccc(Cl)cc45)cc(N)n3n2)c2ccccc21,-98.6% (active)
3,CC1(C)CC[C@]2(C(=O)O)CC[C@]3(C)C(=CCC4[C@@]5(C)C[C@@H](O)[C@@H]6OC(c7ccco7)OC[C@@]6(C)C5CC[C@]43C)C2C1 (some centres not stated),22.7%
4,COc1ccc(C2CC(c3ccc(S(=O)(=O)NCCNc4nc(Nc5ccc(F)cc5)nc(N(C)C)n4)cc3)=Nc3c(N)nc(N)nc3N2)cc1 (configuration not stated),86.2%
5,O=C(Nc1ccccc1)N1CCN(c2cc(-c3cn(-c4ccccc4)nc3-c3cccc(O)c3)ccn2)CC1,55.1%
6,CNS(=O)(=O)c1ccc(Nc2ccc(C(F)(F)F)cc2)c(-c2cn(C)cn2)c1,9.13% (active)
7,CCS(=O)(=O)N1CCCC(C(=O)Nc2nc3ccc(NC(=O)c4ccc(F)c(OC)c4F)cc3s2)C1 (configuration not stated),54.5%
8,COc1ccc(CCC2c3c(cc4c(c3OC)OCO4)CCN2C)cc1 (configuration not stated),-21.9% (active)
9,Nc1nc(-c2ccccc2)c(N=Nc2ccc([N+](=O)[O-])cc2Cl)s1,94.9%
10,CN(C)c1nc(NCCNS(=O)(=O)c2ccc(C3=Nc4c(N)nc(N)nc4NC(c4ccccc4)C3)cc2)nc(Nc2ccc(F)cc2)n1 (configuration not stated),69%
11,N/C(=N\c1nc2ccccc2s1)NC(=O)Nc1ccc(Cl)cc1Cl,-93% (active)
12,CCCCn1c(O)c(N=Nc2nc(-c3cc4ccccc4oc3=O)cs2)c2cc(Br)ccc21,85%
13,Cc1cccc(-c2nc(Nc3cccc(S(N)(=O)=O)c3)c3ccccc3n2)c1,29.7%
14,Cn1cc(-c2cc(N)n3nc(-c4cn(C)c5ccccc45)cc3n2)c2cc(Br)ccc21,-84.2% (active)
15,COc1cc2c(c(OC)c1OC)C(=O)CC(c1cccc(NC(=O)c3cc(NC(=O)[C@H](C)N)ccc3Cl)c1)O2 (some centres not stated),46.4%
16,C#CCOc1cc(N(CC)CC)ccc1C(C(=O)NC(C)(C)C)N(C(=O)C1CCc2cc(F)ccc2O1)c1cc(C)cc(C)c1 (configuration not stated),23.2%
17,Cc1ccc(C2=NN(c3nc(-c4cc5ccccc5oc4=O)cs3)C(c3ccc(C)cc3)C2)cc1 (configuration not stated),68%
18,Cn1cc(-c2nc(N)nnc2-c2c[nH]c3ccc(F)cc23)c2cc(Br)cnc21,6.23% (active)
